The supplement of paper PMC12494721
Structures can show the parent of a compound that is named as a salt.

test system: Klebsiella aerogenes DSM 30053; test: fold change of Putrescine concentration vs plate DMSO controls (fold change (ratio)); higher = more amine produced, active = hit call of the paper (significant change in both replicates, either direction); details: incubation time: 27 h, anaerobic, 37 °C;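 for the amine columns active = adjusted P below 0.05 in both replicates with a change the same way and a mean fold change under 0.8 or over 1.25; inactive = the rest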
How it was run: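 Amine values are fold changes relative to DMSO-only wells on the same plate. They derive from 27 h, 37 °C anaerobic mGAM cultures of four gut bacterial strains in 80 µL wells, dosed at 20 µM final, or 50 µM final for sweeteners. Extraction of the whole culture, LC–triple-quadrupole MS in dynamic MRM mode, external calibration curves and within-batch drift correction were used, with 2 biological replicates averaged.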

Fold change of Putrescine concentration, active:
C[C@@H](O)[C@H]1C(=O)N2C(C(=O)O)=C(S[C@@H]3CN[C@H](C(=O)N(C)C)C3)[C@H](C)[C@H]12 [Meropenem] (20 µM) 0.605

Fold change of Putrescine concentration, inactive:
CC(=O)OCC(CCn1cnc2cnc(N)nc21)COC(C)=O [Famciclovir] (20 µM) 1.01
COC(c1ccccc1)(c1ccccc1)[C@H](Oc1nc(C)cc(C)n1)C(=O)O [Ambrisentan] (20 µM) 0.992
C[C@H](CCC(=O)O)[C@H]1CC[C@H]2[C@@H]3[C@@H](O)C[C@@H]4C[C@H](O)CC[C@]4(C)[C@H]3CC[C@]12C [Urosiol] (20 µM) 0.961
C=C(CC)C(=O)c1ccc(OCC(=O)O)c(Cl)c1Cl [Ethacrynic acid] (20 µM) 1.03
C[C@]12CC[C@@H]3c4ccc(O)cc4CC[C@H]3[C@@H]1C[C@@H](O)[C@@H]2O [Estriol] (20 µM) 0.993
Cc1cc2cc3c(C)cc(=O)oc3c(C)c2o1 [Trioxsalen] (20 µM) 0.997
O=C(Nc1cccc2c(=O)cc(-c3nnn[nH]3)oc12)c1ccc(OCCCCc2ccccc2)cc1 [Pranlukast] (20 µM) 1.01
C[N+]1(C)CCC(OC(=O)C(O)(c2ccccc2)C2CCCC2)C1 (configuration not stated) [Glycopyrrolate bromide] (20 µM) 1
CC(C)(O)c1ccccc1CC[C@@H](SCC1(CC(=O)O)CC1)c1cccc(/C=C/c2ccc3ccc(Cl)cc3n2)c1 [Montelukast] (20 µM) 1.05
C[C@@H]1C[C@H]2[C@@H]3C[C@H](F)C4=CC(=O)C=C[C@]4(C)[C@@]3(Cl)[C@@H](O)C[C@]2(C)[C@H]1C(=O)COC(=O)C(C)(C)C [Clocortolone pivalate] (20 µM) 0.999
CCOC(=O)C1=C[C@]2(CC)CCCN3CCc4c(n1c1ccccc41)[C@@H]32 [Vinpocetine] (20 µM) 1.02
Clc1ccccc1C(c1ccccc1)(c1ccccc1)n1ccnc1 [Clotrimazole] (20 µM) 1.02
CC(C[N+](C)(C)C)OC(N)=O (configuration not stated) [Bethanechol chloride] (20 µM) 1.01
C=CC(N)CCC(=O)O (configuration not stated) [Vigabatrin hydrochloride] (20 µM) 1.01
C=C1C[C@@]23CC[C@H]4[C@@](C)(CCC[C@@]4(C)C(=O)O[C@@H]4O[C@H](CO)[C@@H](O)[C@H](O)[C@H]4O)[C@@H]2CC[C@]1(O[C@@H]1O[C@H](CO)[C@@H](O)[C@H](O)[C@H]1O[C@@H]1O[C@H](CO)[C@@H](O)[C@H](O)[C@H]1O)C3 [Stevioside] (50 µM) 0.863
CCCN(CCC)C(=O)C(CCC(=O)O)NC(=O)c1ccccc1 (configuration not stated) [Proglumide] (20 µM) 0.919
CN1CCC(=C2c3ccccc3CC(=O)c3sccc32)CC1 [Ketotifen fumarate] (20 µM) 0.996
Cc1ccc(-c2ncc(Cl)cc2-c2ccc(S(C)(=O)=O)cc2)cn1 [Etoricoxib] (20 µM) 0.959
CC(C)(C)c1ccc(C(O)CCCN2CCC(C(O)(c3ccccc3)c3ccccc3)CC2)cc1 (configuration not stated) [Terfenadine] (20 µM) 0.97
CC(NN)c1ccccc1 (configuration not stated) [Mebanazine] (20 µM) 1.03
OCCN1CCN(CC/C=C2/c3ccccc3Sc3ccc(C(F)(F)F)cc32)CC1 [Flupentixol dihydrochloride cis-(Z)] (20 µM) 0.933
C#CCN(C)CCCOc1ccc(Cl)cc1Cl [Clorgyline hydrochloride] (20 µM) 0.984
CN(C)C(=O)C(CCN1CCC(O)(c2ccc(Cl)cc2)CC1)(c1ccccc1)c1ccccc1 [Loperamide hydrochloride] (20 µM) 0.963
CC[N+](CC)(CC(=O)Nc1c(C)cccc1C)Cc1ccccc1 [Denatonium benzoate] (20 µM) 0.995
COc1cc(C)c(/C=C/C(C)=C/C=C/C(C)=C/C(=O)O)c(C)c1C [Acitretin] (20 µM) 0.996
Nc1ccn([C@@H]2O[C@H](CO)[C@@H](O)[C@@H]2O)c(=O)n1 [Cytarabine] (20 µM) 1.02
